# High-throughput results deposited in PubChem by National Center for Advancing Translational Sciences (NCATS).
# RORg inh: ROR gamma (mouse) transcription inhibition; Potency, µM (series often up to 53.6 µM), for inactives: top-dose activity change, negative = inhibition, hits mostly inhibitors; Drosophila S2 Gal4-RORgamma UAS-luciferase reporter, 20 h; 5.4% of 310,000 active; note: potency is the fitted concentration of half-maximal effect; % is set by controls: 0 for no effect and ±100 for the full control effect; nearly all actives have a fitted effect of over 60% in size
#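 Using a luciferase readout, inhibitors were identified by reduced reporter activity in Drosophila cells coexpressing a copper-inducible Gal4–ROR gamma fusion and UAS-driven Photinus luciferase, incubated 20 hr after 700 uM copper sulfate.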
# VP16 counter: inhibits Gal4-VP16 luciferase reporter, ROR gamma counter-screen; Drosophila S2 Gal4-VP16 UAS-luciferase, luminescence, 20 h; Potency, µM (doses to about 53.6 µM), without a hit: top-dose activity, negative = inhibition, actives largely listed as inhibitors; 3.5% of 310,000 active;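 note: Gal4-VP16 expression switched on by copper sulfate through the metallothionein promoter; potency is the fitted concentration of half-maximal effect; % is set by controls: 0 for no effect and ±100 for the full control effect; nearly all actives have a fitted effect of over 50% in size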
# TRPV1 agonist: human TRPV1 agonism | AID 540275 | activation, % at 8.33 µM | TRPV1-expressing cells, Fluo-8 calcium influx, agonist mode | Q8NER1 | 0.19% of 320,000 active; in the data active = activation above about 80%; inconclusive = between about 30% and that limit; note: 0% is about no effect
# Target sequence (Q8NER1 whole entry, looked up): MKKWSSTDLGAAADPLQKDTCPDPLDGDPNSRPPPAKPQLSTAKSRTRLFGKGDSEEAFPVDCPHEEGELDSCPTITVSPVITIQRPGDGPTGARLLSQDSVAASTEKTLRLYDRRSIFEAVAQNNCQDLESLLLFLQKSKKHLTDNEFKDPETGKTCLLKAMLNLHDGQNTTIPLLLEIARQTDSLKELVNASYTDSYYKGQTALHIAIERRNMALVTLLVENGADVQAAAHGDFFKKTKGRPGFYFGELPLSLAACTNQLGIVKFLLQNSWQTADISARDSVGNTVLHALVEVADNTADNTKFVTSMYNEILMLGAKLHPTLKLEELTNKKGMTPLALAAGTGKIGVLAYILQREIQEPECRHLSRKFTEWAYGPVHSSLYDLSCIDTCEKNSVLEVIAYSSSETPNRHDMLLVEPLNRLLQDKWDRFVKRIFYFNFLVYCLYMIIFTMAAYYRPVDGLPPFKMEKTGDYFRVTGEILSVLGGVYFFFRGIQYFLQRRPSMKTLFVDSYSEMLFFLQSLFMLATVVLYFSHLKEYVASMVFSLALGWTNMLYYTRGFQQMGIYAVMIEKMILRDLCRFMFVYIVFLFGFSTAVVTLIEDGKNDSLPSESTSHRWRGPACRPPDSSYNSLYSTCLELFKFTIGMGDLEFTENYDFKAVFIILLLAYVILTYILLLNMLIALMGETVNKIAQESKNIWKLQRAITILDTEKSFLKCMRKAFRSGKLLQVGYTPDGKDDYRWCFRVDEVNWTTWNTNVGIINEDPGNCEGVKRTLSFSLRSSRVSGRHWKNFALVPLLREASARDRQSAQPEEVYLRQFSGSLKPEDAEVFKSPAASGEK
#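 Cells expressing TRPV1 were dye-loaded with Fluo-8 and read kinetically: 10 s baseline, 3 min after compound (agonist portion), then 2 min after EC20 capsaicin (allosteric enhancer portion). Calcium-bound dye fluorescence at 480/520 nm.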
# uPA generation: blocks generation of uPA at the cell surface | cell surface uPA generation assay, qHTS | Potency, µM (highest dose often 38.3 µM), for inactives: top-dose activity change, negative = inhibition, hits mostly inhibitors | 0.31% of 330,000 active | AID 540303; active = well fitted inhibition curve with a large enough effect; inconclusive = small, poorly fitted or top-dose-only effect; inactive = no such curve, though single readings can be large or run the other way; tested in mouse RAW 264.7 cells; note: potency is the fitted concentration of half-maximal effect; % is set by controls: 0 for no effect and ±100 for the full control effect; nearly all actives have a fitted effect of over 55% in size
# TRPV1 PAM: potentiators of human vanilloid receptor 1 (TRPV1). TRPV1-expressing cells, Fluo-8 calcium influx, capsaicin EC20 potentiation. potentiation, % at 8.33 µM. 0.02% of 320,000 active. AID 540277; in the data active = potentiation above about 80%; inconclusive = between about 30% and that limit; note: 0% is about no effect
#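 Cells expressing TRPV1 were dye-loaded with Fluo-8 and read kinetically: 10 s baseline, 3 min after compound (agonist portion), then 2 min after EC20 capsaicin (allosteric enhancer portion). Calcium-bound dye fluorescence at 480/520 nm.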
# * = called active by the depositor; i = inactive; ? = inconclusive; / = no result given; [ ] = dose if it differs, or a comment. Sampled rows, rich in hits. Any-hit rate of the full collection: about 5.8%. Unless noted, calls come from the whole dose curve; as a rule, active = well fitted curve in the direction sought with a large enough effect; inconclusive = small, poorly fitted or top-dose-only effect, or another doubt; inactive = no such curve, though single readings can be large; an effect the other way counts as inactive or inconclusive.
SMILES,RORg inh,VP16 counter,TRPV1 agonist,uPA generation,TRPV1 PAM
CCOc1cc(NC(=O)CCl)c(OCC)cc1NC(=O)CCl,12.6µM*,20µM*,3.9,-14.7%,1.2
O=C(Nc1ccc2nn(-c3ccccc3)nc2c1)c1ccc2c(c1)OCCO2,17.8%,-20.2%,2.9,7.1%,15.5
O=C(Nc1cccc(F)c1)Nc1ccc2c(c1)CCC2,?,?,?,0.2%,-8.2
CC(C)c1c(C(=O)N/N=C/c2ccc3c(c2)OCO3)nnn1-c1nonc1N,23.9%,-0.4%,?,-19.1%,-20.3
O=C(NC(=S)NCc1ccccc1)c1cccc(Cl)c1,6.31µM*,7.08µM*,22.7,-0.8%,-12.2
Cc1nc(NC(=O)c2ccco2)sc1C(=O)O,7.08µM*,11.2µM*,0.8,8.3%,8.5
Cc1nc(SC2CC(=O)N(c3ccccc3)C2=O)n[nH]1 (stereo not drawn),4.47µM*,4.47µM*,-1.7,-3.2%,7.3
CCc1ccc(-c2nc(CSCC(=O)NCc3ccco3)c(C)o2)cc1,0.398µM*,2µM*,14.0,-3.9%,-13.3
CCCOc1ccc(-c2c(C(=O)N/N=C/c3ccncc3)nnn2-c2nonc2N)cc1,-5.8%,-11.5%,?,-0.1%,-7.5
CC(C)NC(=S)N/N=C/c1ccccc1[N+](=O)[O-],1.78µM*,5.62µM*,9.9,2.5%,-0.2
COc1cccc(NC(=S)Nc2cc(C)cc(C)n2)c1,1.26µM*,?,/,0.7%,/
CC(=O)Nc1nc2c(F)cccc2s1,/,/,/,-0.2%,/
C=CCn1c(NC(=O)c2ccccc2)nc2ccccc21,0.562µM*,1µM*,-5.3,-26.1%,27.8
COc1ccc(-c2[nH]ncc2-c2ccc(Cl)cc2)c(O)c1,8.91µM*,?,-0.3,3.3%,-8.3
O=C(CCN1C(=O)/C(=C/c2ccccc2Cl)SC1=S)NC1C=CS(=O)(=O)C1 (stereo not drawn),?,-6.4%,2.1,7.94µM*,4.5
O=c1c(-c2cccs2)nc2cnc(Nc3ccccc3)nc2n1C[C@H]1CCCO1,-15.4%,6.0%,/,/,/
O=C(CCNc1ccccc1)c1cccc([N+](=O)[O-])c1,?,?,10.0,/,-10.4
CCCOc1cccc(-c2cc(C(=O)N/N=C/c3cccnc3)c3ccccc3n2)c1,8.0%,8.8%,-3.4,-5.4%,3.6
O=C(NNC1=NCCN1Cc1ccccc1)c1cccc(C(F)(F)F)c1,3.16µM*,11.2µM*,1.2,-5.6%,7.7
CCOc1cc(C(=O)NCc2ccc(-c3nc4ccccc4o3)cc2)cc(OCC)c1OCC,7.7%,12.1%,6.9,/,7.8
CCn1cc(/C=N\NC(=O)Cc2ccc(Cl)cc2)cn1,-123.1%,?,-8.0,-0.7%,-1.2
O=C(/C=C/c1ccc(Cl)cc1)NC(=S)NN1CCCCC1c1cccnc1 (stereo not drawn),2µM*,?,0.4,/,-7.6
COc1ccc([C@]23Cc4cc(OC)c(OC)cc4C(O2)c2c(cc(-c4ccccc4)oc2=O)O3)cc1,24.2%[10 µM],1.6%[10 µM],i,/,i
Nc1ccccc1C(=O)NNC(=O)C(=O)/C=C(\O)c1ccccc1,11.2µM*,?,4.3,-7.5%,7.0
CN1C(=O)CC(c2ccco2)Sc2ccccc21 (stereo not drawn),-32.2%,16.8%,0.3,/,?
SMILES,RORg inh,VP16 counter,TRPV1 agonist,uPA generation,TRPV1 PAM
CC(CCc1ccccc1)NC(=O)COC(=O)c1ccc([N+](=O)[O-])cc1 (stereo not drawn),-7.4%,3.0%,9.6,-0.8%,7.2
C/C(=N\NC(=O)COc1ccc(C#N)cc1)c1ccccc1OC(F)F,11.2µM*,15.8µM*,-1.6,0.0%,-3.3
Cc1ccc(NC(=S)NCC(C)CSc2ccc(Cl)cc2)cc1 (stereo not drawn),2.82µM*,?,?,-0.2%,-11.8
CNC(=O)NC(=O)C(C)OC(=O)c1c2c(nc3ccccc13)/C(=C/c1cccs1)CC2 (stereo not drawn),0.631µM*,0.126µM*,14.6,-0.5%,-31.8
CCN(CC)S(=O)(=O)c1ccc(C)c(NC(=S)N2CCN(C/C=C/c3ccccc3)CC2)c1,12.6µM*,?,-0.2,?,4.7
Cc1cc(C(=O)CSc2nnc(-c3ccco3)o2)c(C)n1Cc1ccco1,13.0%,9.5%,-1.4,2.5%,16.0
S=C(N/N=C/c1ccccc1Cl)Nc1cccc(Cl)c1Cl,0.398µM*,11.2µM*,4.0,-13.3%,-3.4
Cc1ccc2nc(SCC(=O)N3CCOCC3)[nH]c2c1,-43.6%,?,11.7,-5.5%,0.3
COc1ccc(OC)c(NC(=O)COC(=O)COc2c(Cl)cc(Cl)c3ccc(C)nc23)c1,/,/,/,1.7%,/
CCC(=O)Nc1cccc(C(=O)/C=C/c2cc(Br)ccc2OC)c1,11.2µM*,?,1.8,-12.4%,13.5
C=CCOc1ccc(/C=N/NC(=O)c2c(C)nc3ccc(Cl)cn23)cc1,2.24µM*,10µM*,1.3,0.0%,6.8
CCN(CC)c1ccc(/C=N/NC(=S)NC)c(O)c1,0.794µM*,1.78µM*,13.3,?,-15.5
N#Cc1c(-c2ccccc2F)cc(C2CC2)nc1SCC(=O)c1cccs1,25.6%,-7.9%,6.5,0.8%,7.6
N[C@H](Cn1ccc(=O)c(O)c1)C(=O)O,17.6%,0.6%,/,/,/
CCOC(=O)N1CCN(C(=O)C2CCN(CC3CCCCC3)CC2)CC1,-7.4%,-8.2%,2.1,1.8%,2.1
NCCCCC(NC(CCc1ccccc1)C(=O)O)C(=O)N1CCCC1C(=O)O (stereo not drawn),10.5%,0.4%,/,/,/
CC(=O)OC[C@H]1O[C@@H](O/N=C(\C)CCN2CCCc3nc(C)c(C)cc32)[C@H](OC(C)=O)[C@@H](OC(C)=O)[C@H]1OC(C)=O,-0.7%[10 µM],-3.0%[10 µM],/,/,/
Cc1nc2c(-c3ccc(F)cc3)c(C)nn2c(C)c1CCC(=O)N1CCC(Cc2ccccc2)CC1,22.6%,1.3%,/,5.4%,/
CN(C)c1ccc(/C=N/N2C(=S)SC(C)(C)C2N(O)C(=O)Nc2ccc([N+](=O)[O-])cc2)cc1 (stereo not drawn),7.94µM*,-4.5%,0.3,8.0%,5.0
COc1ccccc1/C=C/C(=O)NC(=S)Nc1ccc(S(=O)(=O)N(C)c2ccccc2)cc1,12.6µM*,4.7%,2.0,4.1%,5.2
OC[C@@H]1O[C@](CO)(O[C@H]2O[C@H](CO)[C@@H](O)[C@H](O)[C@H]2O)[C@H](O)[C@H]1O,5.5%,-1.3%,/,/,/
COc1ccc2nc(NC(=O)CCNC(=O)c3ccco3)sc2c1,/,/,0.5,9.0%,4.5
CC(C)NC(=O)N1CC[C@@]2(CCCN(C(=O)Oc3ccccc3)C2)C1,-15.4%,6.9%,/,/,/
COc1ccc(CNC(=O)c2c(C)oc3c2C(=O)c2ccccc2C3=O)cc1,-28.8%,-10.4%,-1.2,-15.2%,2.0
COc1cccc(COCCN2CCN(S(=O)(=O)c3ccccc3)CCC2=O)c1,16.6%,-16.3%,/,/,/
SMILES,RORg inh,VP16 counter,TRPV1 agonist,uPA generation,TRPV1 PAM
COc1ccc(-c2nnc(SCC(=O)NC3CCCCC3)n2N)cc1,/,/,-1.4,-1.4%,7.1
CCN(CC)CCn1c(=S)[nH]c2cc(C(=O)NCc3ccc(C)cc3)ccc2c1=O,-20.9%,0.7%,-1.5,5.6%,-6.7
Cc1ccc(Cn2nnc3c(=O)n(CC(=O)c4ccccc4)cnc32)cc1,12.6%,-15.4%,?,5.3%,-11.8
O=C(CC(Cc1ccccc1)C(=O)O)Nc1cccc(C(F)(F)F)c1 (stereo not drawn),1.3%,-1.2%,3.4,5.7%,1.5
COc1cccc(S(=O)(=O)Nc2ccc(C(=O)Nc3ccncc3)cc2)c1,12.1%,1.4%,1.3,-5.4%,8.9
CSc1ccccc1NC(=O)C1CC(c2ccccc2O)=NO1 (stereo not drawn),?,?,17.4,-0.5%,3.6
